# AMA1-RON2 inh: inhibitors of Plasmodium falciparum AMA1-RON2 interaction; Potency, µM (doses to about 58.2 µM), without a hit: at the top dose activity change, negative = inhibition, usual class: inhibitors; AlphaScreen AMA1-biotinylated RON2 peptide binding; actives 0.2% (n = 360,000);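 also: 0% = vehicle wells and -100% = peptide control; nearly all actives have a fitted effect of over 45% in size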
#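 AMA1 (3D7) with his tag at 25 nM final met compounds first, then biotinylated RON2 peptide at 25 nM; detection used donor plus acceptor beads, 10 µg/mL apiece, read by AlphaScreen after 30 min at room temperature.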
# AmpC detergent: blocks E. coli AmpC beta-lactamase in detergent assay | AID 485294 | actives 0.041% (n = 370,000) | AmpC hydrolysis of nitrocefin, absorbance 480 nm, 0.01% Triton | Potency, µM (series often up to 114 µM), for the others: top-dose activity change, negative = inhibition, most hits filed as inhibitors | P00811;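 also: 0% = no-compound wells and -100% = no-enzyme wells; nearly all actives have a fitted effect of over 25% in size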
# Target sequence (P00811 whole entry, looked up): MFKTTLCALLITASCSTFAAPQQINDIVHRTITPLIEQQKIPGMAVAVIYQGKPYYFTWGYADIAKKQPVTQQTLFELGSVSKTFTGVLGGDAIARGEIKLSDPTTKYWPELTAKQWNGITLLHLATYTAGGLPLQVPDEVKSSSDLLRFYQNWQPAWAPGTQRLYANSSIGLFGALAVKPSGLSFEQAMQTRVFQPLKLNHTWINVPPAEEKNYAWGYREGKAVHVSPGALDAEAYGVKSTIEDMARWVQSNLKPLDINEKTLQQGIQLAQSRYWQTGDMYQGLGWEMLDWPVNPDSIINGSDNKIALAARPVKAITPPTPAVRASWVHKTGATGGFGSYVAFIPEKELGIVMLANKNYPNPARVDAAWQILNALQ
#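 AmpC (5.3 nM in the dispensed reagent) in 20 mM phosphate pH 7.0 with 0.01% (detergent screen) or 0.0001% Triton X-100 was preincubated with compounds for 15 min at room temperature. Nitrocefin was then added from an 800 uM solution, and hydrolysis was followed at 480 nm.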
# Pf growth 48h: P. falciparum growth inhibition at 48 hours (one generation). P. falciparum luciferase growth in erythrocytes, 48 h. Potency, µM (series often up to 28.7 µM), for inactives: top-dose activity change, negative = inhibition, usual class: inhibitors. actives 5.9% (n = 310,000)
#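 First compound was added to culture medium, then infected red cells at 0.1% parasitemia and 2% hematocrit (final). After incubation at 37 C under 5% CO2, luciferase detection reagent was dispensed and light output recorded.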
# Pf growth 96h: inhibits malaria parasite growth, 96 h | P. falciparum luciferase reporter growth, 96 h | Potency, µM (top dose mostly 28.7 µM), without a hit: at the highest dose activity change, negative = inhibition, actives largely listed as inhibitors | actives 6.9% (n = 320,000)
#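 P. falciparum expressing integrated firefly luciferase, in erythrocytes at 2% hematocrit, 0.05% parasitemia, incubated with compounds 96 h at 37 C, 5% CO2. Growth inhibition read as loss of luminescence; two-generation exposure targets delayed-death apicoplast inhibitors.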
# AmpC inh no detg: blocks E. coli AmpC beta-lactamase in detergent-free assay | P00811 | AmpC nitrocefin hydrolysis, absorbance 480 nm, 0.0001% Triton | Potency, µM (titrated, usually from 57.1 µM), inactives show at the highest dose activity change, negative = inhibition, most hits filed as inhibitors | actives 0.52% (n = 330,000) | AID 485341;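 also: plate controls were no compound for no effect and no enzyme for full effect; nearly all actives have a fitted effect of over 20% in size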
#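 AmpC (5.3 nM in the dispensed reagent) in 20 mM phosphate pH 7.0 with 0.01% (detergent screen) or 0.0001% Triton X-100 was preincubated with compounds for 15 min at room temperature. Nitrocefin was then added from an 800 uM solution, and hydrolysis was followed at 480 nm.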
# HCV inh: HCV inhibition; AID 651820; actives 3.4% (n = 340,000); Huh7.5.1 HCVcc-Cre infection, luciferase reporter, 44 h; Potency, µM (titrated, usually from 41.8 µM), for inactives: at the top dose activity change, negative = inhibition, hits mostly inhibitors
#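 Antiviral activity was scored by luciferase reporter output from cells infected with HCVcc-Cre (~0.5 moi) in presence of compound, 44 h infection period, cells seeded 1,000/well 4 h prior.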
# * = called active by the depositor; u = inconclusive; x = no result shown; [ ] = remark or other dose. In the library only some 11% were active in any assay of this set; here they are far more common. Calls follow the shape of the dose curve; as a rule, active = well fitted curve in the direction sought with a large enough effect; inconclusive = small, poorly fitted or top-dose-only effect, or another doubt; inactive = no such curve, though single readings can be large; an effect the other way counts as inactive or inconclusive. Unless noted, % is scaled to controls: 0 for no effect and ±100 for the full control effect; potency is read from the fitted curve at half-maximal effect.
SMILES,AMA1-RON2 inh,AmpC detergent,Pf growth 48h,Pf growth 96h,AmpC inh no detg,HCV inh
CCCCN(C(=O)c1ccc(S(=O)(=O)N(C)C)cc1)c1ccccc1,-2%,3%,13%,7%,45%,-2%
COc1ccc(CCn2c(N3CCN(C)CC3)nc3c2c(=O)[nH]c(=O)n3C)cc1,7%,-11%,x,-24%,-11%,-5%
O=C1CN(C(=O)COC(=O)C2CCN(S(=O)(=O)c3ccccc3C(F)(F)F)CC2)c2ccccc2N1,-12%,-2%,3.7µM*,x,64%,10%
O=C(c1cnn(-c2cccc(F)c2)c1)c1ccccc1O,-4%,-2%,69%,142%,-28%,7%
COc1ccccc1NS(=O)(=O)c1cccc(C(=O)N/N=C/c2cn(-c3ccccc3)nc2-c2ccccc2)c1,1%,1%,2.1µM*,2.9µM*,-17%,u
CC(=O)[C@@]1(O)C(C)CC2C3C=C(C)C4=Cc5c(cnn5-c5ccccc5)C[C@]4(C)C3C(O)C[C@@]21C (stereo partly specified),-3%,-8%,5.2µM*,10µM*,88%,7.1µM*
CCCCc1nc(N2CCOCC2)c(C#N)c2c1COC(C)(C)C2,7%,-1%,6.6µM*,9.3µM*,15%,-19%
Cc1cc(C)c2c(=O)n(CC(=O)NCCCN3CCN(c4ccccc4F)CC3)sc2n1,-1%,u,-11%,u,-7%,u
Cc1ccc(NC(=O)Cn2cc(S(=O)(=O)N3CCCC3)c(S(=O)(=O)N3CCCC3)c2)c(C)c1,x,16%,x,x,x,x
N#Cc1ccc(NC(=O)COCc2cc(-c3ccc4c(c3)OCO4)on2)cc1,x,-6%,x,x,x,x
COc1ccc(C(C(=O)NC(C)(C)C)N(C(=O)CNC(=O)c2cccs2)c2ccc(C)cc2)cc1OC (stereo unspecified),3%,u,u,u,98%,11%
CCCNC(=O)C(Cc1ccccc1)NC(=O)c1ccccn1 (stereo unspecified),61%,-1%,35%,9%,-1%,2%
CCOc1ccc(NC(=O)c2sc(-n3nc(C)c(CCC(C)C)c3C)nc2C)cc1,x,14%,x,x,x,x
Cc1nonc1NC(=O)CSc1nc2ccccc2o1,38%,u,13µM*,36%,-16%,12%
O=c1[nH]c(=O)n(Cc2ccccc2)c(O)c1C=NCCCn1ccnc1,38%,-12%,3%,28%,-8%,9%
COc1ccc(C(=O)N2CCn3c2nc2ccccc23)cc1,-4%,-10%,69%,2%,-11%,19%
COc1ccc(C[C@H]2CN3C(=NC[C@@H]3C)N2CCNC(=O)CCC2CCCCC2)cc1,-4%,-2%,u,u,24%,-1%
COC(=O)[C@@]12CCCCN1[C@H](c1ccc(-c3ccccc3)cc1)[C@H]1C(=O)N(C)C(=O)[C@H]12,-9%,0%,-19%,1%,9%,-3%
COc1ccc(S(=O)(=O)N(C)C2CCN(C)CC2)cc1,1%,u,3%,u,10µM*,9%
CC(C)c1ccc(NC(=O)Cn2nnc(C(=O)NCc3ccc4c(c3)OCO4)c2N)cc1,-16%,1%,-17%,9.3µM*,-24%,6%
CCOC(=O)c1c(CS(=O)(=O)c2ccccc2)n(C)c2cc(Br)c(O)c(CN(C)C)c12,40%,3%,9.3µM*,37%,-24%,u
CC1CCC(NC(=O)c2ccc(CS(=O)(=O)c3ccc(Cl)cc3)o2)CC1 (stereo unspecified),x,8%,x,x,x,x
CC(NC(=O)c1cc(-c2ccc(Cl)cc2)on1)c1ccccc1 (stereo unspecified),x,-7%,x,x,x,x
NC(=O)c1nsc(C(=O)N(c2cccc(O)c2)C(C(=O)NC2CCCC2)c2ccc(Cl)cc2)c1N (stereo unspecified),-2%,4%,-2%,19%,42%,-19%
COc1ccc(-c2cn(-c3ccccc3)c(=S)[nH]2)cc1OC,65%,1%,20%[0.00184 µM],-13%,-12%,10µM*
SMILES,AMA1-RON2 inh,AmpC detergent,Pf growth 48h,Pf growth 96h,AmpC inh no detg,HCV inh
Cc1ccc(Cl)cc1N1CCN(C(=O)c2cnn(C)c2C2CCN(C(=O)OC(C)(C)C)CC2)CC1,x,-4%,x,x,x,x
CCCCC(=O)Nc1sc2c(c1-c1nc3ccccc3s1)CCN(C(C)=O)C2,x,u,u,u,0.5µM*,u
CCOc1ccc(CCNC(=O)C2CCN(C(=O)c3cc4sccc4n3CC)CC2)cc1OCC,x,16%,x,x,x,x
CC(/C=C/c1ccc2c(c1)OCO2)=N/NC(=O)c1ccncc1,110%,-4%,-11%,0%,-13%,16%
O=C(c1ccc(NS(=O)(=O)c2cccs2)cc1)N1CCOCC1,0%,5%,6%,0%,-17%,x
CCN1CCN(c2ncnc3sc4c(c23)CCC(C)C4)CC1 (stereo unspecified),4%,0%,u,-2%,15%,u
CCN1CCCC1CNC(=O)Cn1nc(C)n2nc(-c3ccccc3)cc2c1=O (stereo unspecified),11%,4%,17%,-18%,36%,-20%
O=C(NCc1ccccn1)C1CC(c2ccc(F)cc2)=NO1 (stereo unspecified),5%,2%,x,2.9µM*,-5%,4%
Cc1ccc(C)c(N(Cc2cc3ccc(C)cc3[nH]c2=O)C(=O)c2ccco2)c1,-2%,-4%,u,7.4µM*,-14%,u
COc1ccc(-c2nn3c(-c4ccccc4)nnc3s2)cc1,-9%,-5%,u,5%[5.75 µM],76%,u
COC(=O)CNC(=O)/C=C/c1cc(Br)ccc1OC,-3%,-2%,15%,u,-10%,u
Clc1cccc(Cl)c1CSc1nnc(-c2ccncc2)s1,-6%,6%,2.6µM*,2.1µM*,-14%,u
COc1cc(OC)c(-c2nn3c(C4CCCCC4)nnc3s2)cc1OC,-3%,u,5.2µM*,44%,113%,u
Cc1c(N=C2NN=C(c3ccc(Cl)cc3)CS2)c(=O)n(-c2ccccc2)n1C,28%,5%,u,u,-5%,-5%
CC(C)=CCN1CCN(Cc2cnc(N3CCCC3)s2)CC1CCO (stereo unspecified),2%,5%,-1%,-2%,-15%,10%
CC(C)(C)NC(=O)CN(C(=O)c1snc(C(=O)NC2CCCCC2)c1N)c1ccc(F)cc1,-6%,-9%,7.4µM*,u,-5%,-5%
CSc1nc(N2CCOCC2)c2c3c(sc2n1)CCCC3,-6%,-8%,u,4%,-15%,u
O=C(CC1N=C2c3ccccc3N=C(SCc3ccccc3Cl)N2C1=O)NCCc1ccccc1 (stereo unspecified),x,15%,x,x,x,x
CCOc1nc(Nc2ccc(OC)cc2)nc(OCC)n1,-17%,u,-12%,x,-21%,u
Cc1cc(-c2ccccc2)nc(=O)[nH]1,28%,-16%,20%,6.6µM*,-18%,29%
Cc1cccc(CN2CCN(Cc3ccc(-n4cccn4)cc3)CC2CCO)n1 (stereo unspecified),24%,6%,-17%,-10%,15%,8%
COc1ccc(CNC(=O)CCS(=O)(=O)c2ccc3c(c2)NC(=O)C(C)S3)cc1 (stereo unspecified),0%,-14%,u,u,-13%,-5%
O=C(N/N=C/c1cc(Cl)ccc1O)c1cccnc1,-9%,-11%,3.3µM*,u,-14%,5µM*
